Experimental data taken from PubChem BioAssay (NCATS).
Results filed as inconclusive are left out. Entries that show only a call come without a potency. The source made the active and inactive calls. Calls come from the whole dose curve; as a rule, active = well fitted inhibition curve with a large enough effect; inconclusive = small, poorly fitted or top-dose-only effect; inactive = flat fitted curve, though single readings scatter.

biological target: Calcium and integrin-binding protein 1 (Homo sapiens) (UniProt Q99828); assay: Primary qHTS for Identification of Calcium Integrin Binding Protein 1 (CIB1) Competitor (AID 1508620); conditions: CIB1-GST / FITC-alphaIIb peptide fluorescence polarization; series mostly up to 114 µM;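 note: GST tagged CIB1 binding a fluorescein labelled alphaIIb integrin peptide tracer; top concentration of the series differs between compounds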
Sequence (Q99828 whole entry, looked up): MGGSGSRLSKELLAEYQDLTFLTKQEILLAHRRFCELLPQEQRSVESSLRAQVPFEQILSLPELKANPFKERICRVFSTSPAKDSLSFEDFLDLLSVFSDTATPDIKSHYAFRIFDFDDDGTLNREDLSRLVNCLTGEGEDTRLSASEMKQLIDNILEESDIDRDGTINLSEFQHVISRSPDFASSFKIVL
In short: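 CIB1-GST (1 uM final) and compound incubated 15 min at room temperature before adding FITC-alphaIIb peptide tracer (100 nM final). Competition for binding read by fluorescence polarization (ex 480, em 540) after another 15 min at room temperature.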

Structure (SMILES)	Potency
COc1ccc(-c2no[n+]([O-])c2C#N)cc1	inactive
Cc1noc(C)c1-c1ccc2ncnc(NCc3ccc(Br)cc3)c2c1	inactive
CCN1CCN(C(=O)CCN(CC(C)C)c2nc(-c3cccs3)nc3ccccc23)CC1	inactive
CC(C)Oc1ccc(-c2csc(N3CCC(C(N)=O)CC3)n2)cc1	inactive
c1nc(NCCCN2CCCCC2)c2cc(-c3ccc4c(c3)OCO4)ccc2n1	inactive
O=C(Nc1ncc(Cc2ccc(C(F)(F)F)cc2)s1)c1ccc(-c2cccnc2)o1	inactive
CC(=O)Nc1ccc(S(=O)(=O)N2CCN(S(=O)(=O)c3ccc4c(c3)OCCO4)CC2)cc1	inactive
S=C(NCCCc1cnc[nH]1)NCCCN(Cc1ccc(Cl)cc1)c1ccc(Br)cn1	inactive
O=C1CCCC2=C1C(c1[nH]ncc1Cl)NC(=NCCc1cccnc1)N2 (stereo not given)	inactive
Cc1ccc(-c2ccc(=O)n(CC(=O)NCCc3ncc[nH]3)n2)cc1	inactive
O=[S+]([O-])(c1c(F)cccc1F)N1CCN([S+](=O)([O-])c2csc3ccccc23)CC1	inactive
Cc1ccc(NS(=O)(=O)c2ccc3c(c2)N(C)C(=O)CO3)cc1C	inactive
Cc1csc(CNc2ncnc3ccc(-c4ccc5c(c4)OCO5)cc23)c1	inactive
O=C(Nc1cc(C(F)(F)F)cc(C(F)(F)F)c1)Nc1nnc(-c2ccncc2)s1	inactive
Cc1ccc(OCCn2c(CCNC(=O)c3ccc([N+](=O)[O-])cc3)nc3ccccc32)cc1	inactive
Cc1ccnc(NC(=S)N2CCN(c3cccc(N(C)C)c3)CC2)c1	inactive
COc1cc(O)c(C(CC(=O)N2CCCC(C)C2)c2ccc(OC)c(OC)c2)c(OC)c1 (stereo not given)	inactive
CC(C)(C)OC(=O)Cc1nnc(C(C(=O)OCc2ccccc2)c2ccccc2)s1 (stereo not given)	inactive
COC(=O)c1ccc(OC(C)=O)c2ncccc12	inactive
COc1ccc(C2=Nn3c(nnc3-c3ccc(OC)c(OC)c3)SC2)cc1	inactive

Structure (SMILES)	Potency
CNc1sc(-c2cccc3ccccc23)nc1C(=O)OC	inactive
O=C(Nc1ncc(Cc2ccc(C(F)(F)F)cc2)s1)c1ccc(-c2ccc([N+](=O)[O-])cc2)o1	inactive
Cc1cc(C)nc(NC(=S)N2CCN(C3=Nc4ccccc4Oc4ccccc43)CC2)c1	inactive
O=C(CNC(=O)c1ccc(Cl)cc1)OC(C(=O)Nc1cc(C(F)(F)F)ccc1Cl)c1ccccc1 (stereo not given)	inactive
Cc1cc(NC(=O)Nc2cccc(-c3ccncc3)n2)ccc1Cl	inactive
CC(=O)N1CCN(C(=S)Nc2cc(C)ccn2)CC1	inactive
O=C(Nc1ccc(-c2nc3ccccc3[nH]2)cc1)Nc1ccc2c(c1)OCCO2	inactive
COc1cccc(C2c3c(ncn(CCN4CCOCC4)c3=N)Oc3ccc4ccccc4c32)c1 (stereo not given)	inactive
Cc1sc(C)c2c1C(=O)NS2(=O)=O	inactive
Cc1nc(CCNc2ncnc3ccc(-c4ccc5c(c4)OCO5)cc23)cs1	inactive
CC(Cc1cnccn1)Nc1cnc2c(O)ccc(C(=O)O)c2c1 (stereo not given)	inactive
Cc1cc2c(s1)c1cnn(Cc3cc(Cl)ccc3F)c(=O)c1n2C	inactive
O=[S+]([O-])(Nc1ccc2ccccc2c1)c1ccc(NCc2ccc(Cl)cc2O)cc1	inactive
Cc1cc(C(=O)Nc2ccc(NC(=O)Cc3ccc(Cl)c(Cl)c3)cc2)no1	inactive
CC(=O)Nc1sc2c(c1-c1ccc3nc[nH]c3c1)CCNC2	inactive
O=C(OCC#CCSc1nnc(-c2ccc3ccccc3c2)o1)c1ccc(F)cc1	inactive
COc1ccccc1/C=C/C(=O)NCCc1nc2ccccc2n1CCOc1ccc(C)cc1	inactive
Nc1cc(-c2nc(Nc3ccc(F)c(F)c3)c3ccccc3n2)ccn1	inactive
O=C1CCc2cc(S(=O)(=O)Nc3cccnc3)ccc2N1	inactive
N=c1c2c(ccn1CCCCc1ccccc1)Oc1ccc3ccccc3c1C2c1ccccc1 (stereo not given)	inactive
